From PubChem BioAssay AID1159580 (chemical genetic matrix, 2015)
Values joined by “and” are separate entries in the source; they are usually repeats but may differ in a detail not shown here. Identical values can stand only once. Hit rate of the full screen: of about 5,500 compounds, about 2,000 (36%) were called active. Roughly 18% stayed inconclusive and do not appear here. Rule as the data show it: active = normalized growth mostly below about 0.91 (no sharp cut-off); inconclusive = no clear call, values can overlap the other calls; inactive = mostly above about 0.92. The list shows a part of the results.

Assay: chemical genetic growth profiling, strain panel (AID 1159580);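 also: tested at 20 µM; growth read once vehicle control cultures reached saturation at 30 °C; 1 = growth at the plate median or of vehicle wells; lower values mean less growth of the strain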
Conditions: growth OD

Measured: normalized growth

CC(=O)Nc1ccc(OCC(O)CNC(C)C)cc1 (centres undefined)
inactive: S. cerevisiae deletion strains, locus YBR021W, strain FUR4, hits give low values 1.01 | S. cerevisiae deletion strains, locus YBR229C, strain ROT2, hits give low values 1 | S. cerevisiae deletion strains, locus YCL029C, strain bik1, hits give low values 0.995 | S. cerevisiae deletion strains, locus YDL035C, strain GPR1, hits give low values 1.01 | S. cerevisiae deletion strains, locus YDL074C, strain BRE1, hits give low values 1.02 | S. cerevisiae deletion strains, locus YDL101C, strain DUN1, hits give low values 1.01 | S. cerevisiae deletion strains, locus YDL185W, strain tfp1, hits give low values 1.01 | S. cerevisiae deletion strains, locus YDL192W, strain arf1, hits give low values 1 | S. cerevisiae deletion strains, locus YDR101C, strain arx1, hits give low values 1.02 | S. cerevisiae deletion strains, locus YDR150W, strain NUM1, hits give low values 1.01 | S. cerevisiae deletion strains, locus YDR162C, strain NBP2, hits give low values 1.01 | S. cerevisiae deletion strains, locus YDR318W, strain mcm21, hits give low values 1 | S. cerevisiae deletion strains, locus YDR388W, hits give low values 1 | S. cerevisiae deletion strains, locus YDR502C, strain sam2, hits give low values 0.99 | S. cerevisiae deletion strains, locus YEL061C, strain CIN8, hits give low values 1.01 | S. cerevisiae deletion strains, locus YER110C, hits give low values 1 | S. cerevisiae deletion strains, locus YER155C, strain BEM2, hits give low values 1.01 | S. cerevisiae deletion strains, locus YER167W, strain BCK2, hits give low values 1.01 | S. cerevisiae deletion strains, locus YGL078C, strain dbp3, hits give low values 0.999 | S. cerevisiae deletion strains, locus YGL086W, strain mad1, hits give low values 1 | S. cerevisiae deletion strains, locus YGL248W, strain PDE1, hits give low values 1 | S. cerevisiae deletion strains, locus YGR078C, strain PAC10, hits give low values 1.01 | S. cerevisiae deletion strains, locus YGR135W, strain pre9, hits give low values 0.996 | S. cerevisiae deletion strains, locus YGR229C, strain SMI1, hits give low values 1 | S. cerevisiae deletion strains, locus YGR252W, strain gcn5, hits give low values 0.975 | S. cerevisiae deletion strains, locus YHR030C, strain SLT2, hits give low values 1.01 and 0.983 | S. cerevisiae deletion strains, locus YHR079C, strain IRE1 (second series), hits give low values 0.999 | S. cerevisiae deletion strains, locus YHR079C, strain IRE1, hits give low values 0.978 | S. cerevisiae deletion strains, locus YHR094C, strain hxt1, hits give low values 0.999 | S. cerevisiae deletion strains, locus YHR129C, strain ARP1, hits give low values 1.01 | S. cerevisiae deletion strains, locus YHR200W, strain rpn10, hits give low values 1.01 | S. cerevisiae deletion strains, locus YIL066C, strain RNR3, hits give low values 1.01 | S. cerevisiae deletion strains, locus YIL073C, strain SPO22, hits give low values 1.03 | S. cerevisiae deletion strains, locus YIL125W, strain kgd1, hits give low values 1 | S. cerevisiae deletion strains, locus YIR030C, strain dcg1, hits give low values 0.995 | S. cerevisiae deletion strains, locus YJL095W, strain BCK1, hits give low values 1.02 and 0.982 | S. cerevisiae deletion strains, locus YJL134W, strain LCB3, hits give low values 1.01 | S. cerevisiae deletion strains, locus YJL168C, strain set2, hits give low values 1 | S. cerevisiae deletion strains, locus YJL187C, strain SWE1 (second series), hits give low values 1.02 | S. cerevisiae deletion strains, locus YJR043C, strain POL32, hits give low values 1.01 | S. cerevisiae deletion strains, locus YJR066W, strain TOR1, hits give low values 0.965 | S. cerevisiae deletion strains, locus YKL009W, strain mrt4, hits give low values 0.991 | S. cerevisiae deletion strains, locus YKL068W, hits give low values 1 | S. cerevisiae deletion strains, locus YKL085W, strain MDH1 (second series), hits give low values 1.01 | S. cerevisiae deletion strains, locus YKL085W, strain MDH1, hits give low values 1.01 | S. cerevisiae deletion strains, locus YKR001C, strain vps1, hits give low values 1 | S. cerevisiae deletion strains, locus YLR039C, strain RIC1, hits give low values 1.05 | S. cerevisiae deletion strains, locus YLR058C, strain SHM2, hits give low values 1.01 | S. cerevisiae deletion strains, locus YLR102C, strain apc9, hits give low values 0.996 | S. cerevisiae deletion strains, locus YLR113W, strain HOG1, hits give low values 1.01 | S. cerevisiae deletion strains, locus YLR262C, strain YPT6, hits give low values 1.03 | S. cerevisiae deletion strains, locus YLR268W, strain sec22, hits give low values 0.998 | S. cerevisiae deletion strains, locus YLR330W, strain CHS5, hits give low values 1.01 | S. cerevisiae deletion strains, locus YLR342W, strain FKS1 (second series), hits give low values 1.02 | S. cerevisiae deletion strains, locus YLR371W, strain rom2, hits give low values 1.01 | S. cerevisiae deletion strains, locus YLR418C, strain cdc73, hits give low values 0.981 | S. cerevisiae deletion strains, locus YML016C, strain PPZ1, hits give low values 1.01 | S. cerevisiae deletion strains, locus YML032C, strain rad52, hits give low values 1.02 | S. cerevisiae deletion strains, locus YML124C, strain tub3, hits give low values 0.998 | S. cerevisiae deletion strains, locus YMR078C, strain ctf18, hits give low values 1 | S. cerevisiae deletion strains, locus YMR223W, strain ubp8, hits give low values 0.985 | S. cerevisiae deletion strains, locus YMR307W, strain GAS1, hits give low values 0.965 | S. cerevisiae deletion strains, locus YNL067W, strain RPL9B, hits give low values 1.02 | S. cerevisiae deletion strains, locus YNL128W, strain TEP1, hits give low values 1.02 | S. cerevisiae deletion strains, locus YNL153C, strain GIM3, hits give low values 1.02 | S. cerevisiae deletion strains, locus YNL183C, strain NPR1, hits give low values 0.938 | S. cerevisiae deletion strains, locus YNL233W, strain BNI4, hits give low values 1 | S. cerevisiae deletion strains, locus YNL250W, strain rad50, hits give low values 0.996 | S. cerevisiae deletion strains, locus YNL271C, strain bni1, hits give low values 0.992 | S. cerevisiae deletion strains, locus YNL298W, strain CLA4, hits give low values 1 | S. cerevisiae deletion strains, locus YNL307C, strain MCK1, hits give low values 1 | S. cerevisiae deletion strains, locus YNR052C, strain pop2, hits give low values 1.01 | S. cerevisiae deletion strains, locus YOL012C, strain htz1 0.693 | S. cerevisiae deletion strains, locus YOL147C, strain pex11, hits give low values 0.999 | S. cerevisiae deletion strains, locus YOR061W, strain CKA2, hits give low values 1.01 | S. cerevisiae deletion strains, locus YOR069W, strain VPS5, hits give low values 1.01 | S. cerevisiae deletion strains, locus YOR136W, strain idh2, hits give low values 0.999 | S. cerevisiae deletion strains, locus YOR144C, strain elg1, hits give low values 0.998 | S. cerevisiae deletion strains, locus YOR184W, strain ser1, hits give low values 1.01 | S. cerevisiae deletion strains, locus YOR231W, strain MKK1, hits give low values 0.965 | S. cerevisiae deletion strains, locus YOR316C, strain cot1, hits give low values 0.997 | S. cerevisiae deletion strains, locus YPL241C, strain CIN2, hits give low values 1.01 | S. cerevisiae deletion strains, locus YPL256C, strain CLN2, hits give low values 0.973 | S. cerevisiae deletion strains, locus YPR119W, strain clb2, hits give low values 1 | S. cerevisiae deletion strains, locus YPR141C, strain kar3, hits give low values 0.985 | S. cerevisiae deletion strains, locus YPR163C, strain tif3, hits give low values 1.01 | S. cerevisiae deletion strains, locus YPR167C, strain met16, hits give low values 1 | S. cerevisiae deletion strains, strain wtn01, hits give low values 0.979 | S. cerevisiae strains, strain wild type, hits give low values 1.01
